Source: PubChem
In the library only some 4.1% were active in any assay of this set; here they are far more common.
NALP1 inh – NALP1 inhibition; inhibition, % at 10 µM; S. cerevisiae NALP1/ASC/caspase-1 growth, X-gal OD620, 72 h; hit rate 0.61% among 280,000; in the data active = inhibition mostly above about 24%, no sharp cut-off; inactive = mostly below about 32%
tim10-1 inh – tim10-1 yeast growth inhibition; inhibition, % at 20 µM; S. cerevisiae tim10-1 ts strain growth, BacTiter-Glo, 24 h; hit rate 2.2% among 330,000;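 active = inhibition of at least 40%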;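 note: mutant grown at 25 °C; 0% = DMSO wells with yeast and 100% = wells holding no yeast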
PfHsp90 yeast 2 – inhibits growth of yeast expressing Plasmodium falciparum Hsp90 | S. cerevisiae expressing PfHsp90, BacTiter-Glo ATP, 48 h; yeast lacking PDR1 and PDR3 efflux regulators | inhibition, % at 9.4 µM | hit rate 0.32% among 310,000 | AID 504621;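 active = every replicate shows inhibition above about 80%, whatever the replicate mean, limit read from the data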;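 note: 0% = DMSO neutral controls and 100% = 20 µM radicicol positive controls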
tim23-1 inh – inhibits growth of tim23-1 mutant yeast; AID 463212; S. cerevisiae tim23-1 growth, BacTiter-Glo luminescence, 24 h; hit rate 1.3% among 330,000; inhibition, % at 20 µM;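 active = growth inhibition of the mutant yeast at or above 50%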;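 note: temperature-sensitive mutant grown at 25 °C; plate controls were DMSO-treated mutant yeast for no effect and medium wells lacking yeast for full effect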
TIM10 inh – inhibits growth of TIM10 yeast strain | S. cerevisiae TIM10 strain growth, BacTiter-Glo luminescence, 24 h | inhibition, % at 10 µM | hit rate 1.4% among 330,000;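 active = inhibition of 40% or more at the single tested concentration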;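 note: wild-type TIM10 isogenic control strain grown at permissive 25 °C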
NALP3 yeast inh – NALP3 inhibition in yeast. hit rate 0.39% among 330,000. inhibition, % at 10 µM. Yeast reconstituted NLRP3/ASC/caspase-1, beta-gal luminescence, 24 h;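 active = inhibition of 50% or more; inactive = inhibition below 50%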;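 note: plate controls were induced DMSO wells for no effect and uninduced yeast grown without galactose for full effect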
tim10-1 confirm – tim10-1 yeast growth inhibition, confirmed | inhibition, % at 20 µM | hit rate 56% among 7,400 | shares compounds with tim10-1 inh | S. cerevisiae tim10-1 ts strain growth, BacTiter-Glo, 24 h | AID 463213;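 active = inhibition of yeast growth at or above a set limit in either of two repeat tests at 20 µM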;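 note: tim10-1 mutant grown at permissive 25 °C to find synthetic lethal compounds; 0% = DMSO yeast wells and 100% = medium wells without yeast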
TIM10 conf – TIM10 yeast growth inhibition, confirmed | shares compounds with TIM10 inh | S. cerevisiae tim10 strain growth, BacTiter-Glo luminescence, 24 h | inhibition, % at 10 µM | hit rate 63% among 4,600;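 active = inhibition of yeast growth at or above a set limit in either of two replicates at 10 µM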;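 note: this counterscreen used the strain with wild-type TIM10; 0% = yeast with DMSO and 100% = medium wells lacking yeast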
Active calls of the source: *; / = not tested or not shown.

SMILES	NALP1 inh	tim10-1 inh	PfHsp90 yeast 2	tim23-1 inh	TIM10 inh	NALP3 yeast inh	tim10-1 confirm	TIM10 conf
CCc1cc2ccc(C)cc2nc1SCC(=O)NNC(=O)c1ccco1	15	40*	-14	12	42*	6	20	15
CCN(CC)C(=O)c1ccc2c(c1[N+](=O)[O-])C(=O)c1ccccc1C2=O	28	60*	/	38	53*	39	44*	-26
COC(C/C=C/C(=O)[C@H](C)OCc1ccccc1)OC	/	52*	-31	47	46*	11	48*	46*
COc1ccc([N+](=O)[O-])cc1NC(=S)Nc1ccccc1	-3	10	7	13	13	18	/	/
C=CCC[C@H](Cc1ccc(F)cc1)C(=O)OC[C@H](Cc1c[nH]c2ccccc12)NC(=O)[C@@H](CC=C)CC(=O)N[C@H](CO)Cc1ccccc1	/	12	-17	20	0	24	/	/
O=C([O-])c1cc(-c2ccccc2)cc(-c2ccccc2)[n+]1CCc1ccc(Cl)cc1	/	/	17	/	/	/	/	/
Cc1cc(C)n(-c2ncnc3sc4c(c23)CC(C)CC4)n1 (centres undefined)	-4	13	-4	34	21	4	/	/
Clc1cccc(CN2CCc3c([nH]c4ccccc34)C2)c1Cl	20	72*	7	46	60*	-8	66*	66*
COc1cccc(-c2sc3ccccc3c2-c2ccc(OCCN3CCCC3)cc2)c1	/	4	22	17	-26	34	/	/
CCCCNC(=S)N/N=C/c1ccc(C)s1	-4	57*	-13	38	58*	8	42*	54*
COc1cc(/C=C2/N=C(C3CCCCC3)OC2=O)cc(OC)c1OC	13	43*	-26	39	44*	15	33*	29
CCOC(=O)C1Nc2c(F)cc(C)cc2C2c3ccccc3CC12 (centres undefined)	/	49*	-16	47	46*	49	55*	59*
CC(=O)c1ccc(NC(=O)c2ccc([N+](=O)[O-])o2)cc1	-2	57*	3	-20	81*	16	43*	90*
CCCCCCCCCOC(=O)C(CC(=O)O)N1CCOCC1 (centres undefined)	45*	42*	1	44	50*	20	37*	44*
CC1CCCC(NC(=O)Nc2cccs2)C1C (centres undefined)	-3	55*	56	34	56*	22	65*	53*
CCCCn1c(N)c(N(CC(C)C)C(=O)c2c(CC)noc2C)c(=O)[nH]c1=O	/	2	/	1	-1	5	/	/
O=C(CN(Cc1ccc(Cl)cc1)C(=O)c1csnn1)NCc1ccc(F)cc1	0	5	-13	15	-7	7	/	/
Oc1ccc(C[C@@H]2CNC(=S)N2CCCCC2CCCCC2)cc1	-9	53*	-36	38	40*	8	25	18
Cc1ccccc1CC(=O)Nc1ccc(S(=O)(=O)N2CCN(C)CC2)cc1	23	16	-3	-6	11	3	/	/
CC1(CC(=O)N/N=C/c2ccc(OCc3ccc(Cl)cc3Cl)cc2)OCCCO1	16	63*	23	42	49*	14	41*	2
COc1ccc(S(=O)(=O)N2CCN(C(=O)c3ccc(=O)[nH]n3)CC2)cc1OC	/	-6	-49	5	-5	14	/	/
Cc1ccc(O)c(-c2cc(-c3cccc(F)c3)n[nH]2)c1	10	53*	100*	36	43*	14	34*	21
COc1ccc(OCC(=O)Nc2ccc(N3CCN(C(=O)c4ccccc4)CC3)c(Cl)c2)cc1	16	60*	19	40	44*	25	58*	57*
CCc1ccc(NC(=O)Cn2nc(C(=O)O)c3ccccc3c2=O)cc1	9	3	-4	1	-13	16	/	/
COc1ccccc1CCC(=O)N(C)CC(=O)Nc1ccc(Cl)c(C(F)(F)F)c1	13	29	-1	26	-2	15	/	/
SMILES	NALP1 inh	tim10-1 inh	PfHsp90 yeast 2	tim23-1 inh	TIM10 inh	NALP3 yeast inh	tim10-1 confirm	TIM10 conf
Cc1cc(Br)c2c(c1)/C(=C/C(=O)c1cccs1)C(=O)N2	5	47*	88*	42	50*	1	34*	68*
CC(C)OCCCNC(=O)c1c(N)n(/N=C/c2cccs2)c2nc3ccccc3nc12	14	9	-11	11	3	-2	/	/
CCOc1ccc2nc3ccc4[nH]onc4c3c2c1	/	42*	13	40	48*	1	53*	53*
COc1ccc(CN(Cc2ccccn2)C(=O)CN2C(=O)COc3ccccc32)cc1	2	26	-6	32	14	2	/	/
CC(C)(O)C#Cc1ccc(C(=O)N2CCN(c3ccccc3)CC2)cc1	26	24	15	16	12	6	/	/
N#CCCSc1ccccc1NC(=O)c1cc(=O)c2ccccc2o1	4	-18	-5	18	-4	13	/	/
Cc1ccc(S(=O)(=O)N2C[C@@H]3[C@H]4CC[C@H](C4)[C@@H]3[C@@H](C)[C@@H]2c2ccco2)cc1	/	24	-2	41	-3	/	/	/
NC(=O)c1cc([N+](=O)[O-])ccc1NCc1ccc(N)cc1	/	57*	11	30	54*	14	48*	65*
CCN(CC)CCOC(=O)c1ccc(NC(=O)CCCN2C(=O)/C(=C/c3cccs3)SC2=S)cc1	18	38	25	18	5	23	/	/
CCOC(=O)c1sc(NC(=O)CCN2CCCCCC2)c(C(=O)OCC)c1C	-15	61*	-2	10	44*	-5	51*	43*
Cc1c(N2C(=O)/C(=C\C3CC=CCC3)SC2=S)c(=O)n(-c2ccccc2)n1C (centres undefined)	12	46*	/	48	42*	15	39*	33*
Cc1sc2ncn(CC(=O)NCC(=O)N3CCN(c4ccccc4F)CC3)c(=O)c2c1C	-8	-8	14	-5	-14	8	/	/
O=C(/C=C/c1c[nH]c2ccccc12)c1ccccc1	47	45*	33	18	53*	40	37*	-16
Oc1ccccc1-c1nc(NCCN2CCOCC2)c2ccccc2n1	2	52*	2	44	50*	0	40*	32*
COc1ccc(OC)c(NC(=O)COC(=O)CCNc2ccccc2OC)c1	/	-2	-2	18	-11	9	/	/
O=C(CSCc1ccc(Br)cc1)N=Nc1c(O)[nH]c2ccccc12	27	45*	-2	45	43*	10	40*	34*
Cc1c(CCO)c(=O)[nH]n1S(=O)(=O)c1ccc([N+](=O)[O-])cc1	9	13	-7	14	7	2	/	/
